G9a block – qHTS Assay for Inhibitors of Histone Lysine Methyltransferase G9a; Histone-lysine N-methyltransferase EHMT2 (Homo sapiens), Q96KQ7; G9a H3K9 monomethylation, AlphaScreen, 2 h; Potency, µM (doses to about 102 µM), inactives show at the top dose activity, negative = inhibition, usual class: inhibitors; 350,000 compounds, 8.8% hits; AID 504332, 2011; further: on the % scale 0 is the no-effect control and ±100 the full control effect; nearly all actives have a fitted effect of over 75% in size
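Readings reflect AlphaScreen signal from monomethyl-H3K9 antibody detection. HMT at 20 nM; substrate b-H3K9 500 nM; cofactor SAM 20 uM; 2 h RT reaction; compounds tested as titrations in qHTS with 15 min preincubation.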
VDR inh – Inhibitors of the vitamin D receptor (VDR): qHTS; Vitamin D3 receptor (Homo sapiens), P11473; VDR-SRC2-3 peptide fluorescence polarization, 2 h; Potency, µM, for inactives: max response, negative = inhibition, hits mostly inhibitors; 400,000 compounds, 0.93% hits; AID 504847, 2011; further: on the % scale 0 is the no-effect control and ±100 the full control effect
Target sequence (P11473 whole entry, looked up): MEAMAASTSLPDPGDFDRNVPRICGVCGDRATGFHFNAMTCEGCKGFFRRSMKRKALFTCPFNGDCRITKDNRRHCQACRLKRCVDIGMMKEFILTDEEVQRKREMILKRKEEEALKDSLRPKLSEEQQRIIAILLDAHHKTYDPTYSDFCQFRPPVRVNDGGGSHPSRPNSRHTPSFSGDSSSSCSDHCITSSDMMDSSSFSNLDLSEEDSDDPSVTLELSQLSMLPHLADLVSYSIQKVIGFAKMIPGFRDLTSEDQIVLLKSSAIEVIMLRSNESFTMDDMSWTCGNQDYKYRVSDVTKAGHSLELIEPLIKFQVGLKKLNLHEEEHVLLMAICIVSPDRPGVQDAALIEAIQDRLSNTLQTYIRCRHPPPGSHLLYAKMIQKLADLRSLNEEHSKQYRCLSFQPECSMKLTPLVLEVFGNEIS
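FP read-out; VDR + SRC2-3 coactivator peptide; 23 nl compound by pintool; 2 h RT incubation; reagents held at 4 deg C, protected from light.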
Glioma ERSR ind – qHTS for Inducers of the Endoplasmic Reticulum Stress Response (ERSR) in Human Glioma: qHTS | U87-MG GRP78 promoter luciferase reporter, 16 h | Potency, µM, inactives show top-dose activation, hits mostly activators | 420,000 compounds, 0.02% hits | AID 602332, 2012; further: series mostly up to about 76 µM; % of control where 0% means no effect; nearly all actives have a fitted effect of over 35% in size
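Stably transfected U87-MG glioma cells carrying a GRP78-based luciferase sensor; 16 h compound incubation. Luminescence end-point read 10 min after Bright-Glo addition at room temperature.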
Sfp inh – qHTS Assay for Inhibitors of Bacillus subtilis Sfp phosphopantetheinyl transferase (PPTase); Biochemical Sfp PPTase activity, qHTS; Potency, µM, inactives show largest response in the series, negative = inhibition, usual class: inhibitors; 310,000 compounds, 3.5% hits; 4'-phosphopantetheinyl transferase ffp (Bacillus subtilis), Q9F4F7; AID 1490, 2009;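 further: the enzyme is Sfp with the accession as filed and its product quenches rhodamine fluorescence; 0% = enzyme reaction without inhibitor and -100% = no enzyme wells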
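Reaction rates are the 30-min fluorescence difference (ex 525, em 598 nm) in wells containing 15 nM Sfp, 5 uM rhodamine-CoA and 12.5 uM BHQ-2-YbbR at pH 7.6 with 10 mM MgCl2.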
12-LOX inh – Primary qHTS assay for inhibitors of human arachidonate 12S-lipoxygenase (ALOX12): Round 2 | Polyunsaturated fatty acid lipoxygenase ALOX12 (Homo sapiens), P18054 | Potency, µM (highest dose often 108 µM), inactives show top-dose activity change, negative = inhibition, actives largely listed as inhibitors | purified 12hLO, xylenol orange hydroperoxide absorbance | AID 1671190, 2021 | 580,000 compounds, 1.1% hits; further: on the % scale 0 is the no-effect control and ±100 the full control effect
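Hydroperoxide product was detected by ferrous iron/xylenol orange as the 573 to 405 nm absorbance ratio. Arachidonic acid at 40 uM (final) was turned over for 30 min at room temperature by 150 nM human 12hLO, pH 7.0 Hepes buffer, after 15 min compound preincubation.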
* hit, by the source's call; ? = inconclusive; / = no result given; ! = not confirmed by another sample; [ ] = another dose, or the depositor's remark. This excerpt belongs to a sample that is enriched for hits. The call rests on the fitted dose curve; in most records, active means well fitted curve in the direction sought with a large enough effect; inconclusive means small, poorly fitted or top-dose-only effect, or another doubt; inactive means no such curve, though single readings can be large; an effect the other way counts as inactive or inconclusive. Potency means the concentration at half of the fitted maximal effect.

SMILES	G9a block	VDR inh	Glioma ERSR ind	Sfp inh	12-LOX inh
CC(C)C[C@H](N)c1nnc(S(=O)(=O)Cc2cccc(F)c2)o1	?	18µM*	-8%	18µM*	-8%
O=C(NCc1nnc(SCC(=O)N2CCN(c3ccccc3)CC2)o1)c1ccc(F)cc1	79µM*	-6%	-6%	-18%	4%
CCC(CC)NC(=O)COC(=O)c1ccc2ccccc2n1	/	/	/	/	6.3µM*
Cc1ccc(N2C(=O)CS(=O)(=O)C23C(=O)N(C)c2ccccc23)cc1F (stereo not drawn)	13µM*	-5%	-2%	/	?
O=C(CNCc1ccco1)Nc1ccc(N2CCCCCC2)cc1	8.9µM*	-4%	4%	-22%	?
Cc1cc(C(=O)N(C)C2CCS(=O)(=O)C2)c2ccccc2n1 (stereo not drawn)	/	/	/	/	13%
O=C(NNC(=S)Nc1ccc(Cl)c(Cl)c1)c1cccc([N+](=O)[O-])c1	35µM*	-10%	15%	-17%	?
Cc1cccc(N2CCN(C(=O)CC3CCCCN(Cc4ccccc4)C3=O)CC2)c1 (stereo not drawn)	/	/	/	/	7%
O=C(CCn1c(=S)[nH]c2ccccc2c1=O)N1CCCCC1	/	-20%	-2%	-6%	-11%
CC(C)c1ccc(C(=O)O)c(O)c1	/	/	/	/	-26%
COc1ccc(C2C(C(=O)c3cccs3)=C(O)C(=O)N2c2nncs2)cc1 (stereo not drawn)	45µM*	-3%	0%	-28%	?
O=C1C(=O)N(CCO)C(c2ccccc2[N+](=O)[O-])/C1=C(\O)c1ccccc1 (stereo not drawn)	10%[2.33 µM]	-2%	5%	-5%	?
COC(=O)CCC(=O)Nc1sc(C)c(C)c1C(N)=O	2.8µM*	50µM*	-2%	14µM*	?
CN1C(=O)c2cccc(N(C)C)c2C1=O	6%	7%	-1%	-7%	5%
CC(C)Oc1cccc(Cn2cnc3c2c(=O)n(C)c(=O)n3C)c1	/	/	/	/	-28%
Cc1cc(C)cc(NC(=O)c2cccc(C(=O)Nc3cc(C)cc(C)c3)n2)c1	?	-3%	1%	56µM*	215%
Nc1ccc(-c2ccc3ccccc3n2)cc1	19µM*	2%	-13%	-25%	/
CCCCN1CC2([N+](=O)[O-])C=CC(=O)C([N+](=O)[O-])(C1)C2CC(=O)c1ccccc1 (stereo not drawn)	45µM*	?	-1%	11%	-30%
CSc1ccc(C(=O)C2CCCN(C(=O)c3nn(C)c(=O)c4ccccc34)C2)cc1 (stereo not drawn)	28µM*	-11%	2%	16%	-2%
Cc1cc(C)c2c(c1C)OC/C2=N/O	/	/	/	/	17%
CCC(C)(C)c1ccc(OCCCC[n+]2cccc(C)c2C)c(C(C)(C)CC)c1	/	1%	-13%	45µM*	-19%
Fc1ccc(-c2nnn(Cc3cc4c(cc3Br)OCO4)n2)cc1	/	/	/	/	-20%
CCCCn1c(SCC(=O)c2ccc(O)c(O)c2)nc2ccsc2c1=O	7%[59 µM]	-17%	-1%	1%	/
COc1cccc(NC(=S)/C(=C(\[O-])c2ccc([N+](=O)[O-])cc2)[n+]2ccccc2)c1	45µM*	?	6%	?	10%
CC(C)CCn1nc(C(=O)OCC(=O)NC23CC4CC(CC(C4)C2)C3)c2ccccc2c1=O	/	/	/	/	-3%
SMILES	G9a block	VDR inh	Glioma ERSR ind	Sfp inh	12-LOX inh
O=S(=O)(c1cccc(C(F)(F)F)c1)N(CCCN1CCOCC1)Cc1cccs1	4.5µM*!	-3%	-2%	?	?
CC(C)n1cnc2cc(NCc3ccccn3)ccc21	?	-7%	0%	?	29%
CC(NC(=O)c1nn(-c2ccccc2)c(=O)c2ccccc12)C1CC1 (stereo not drawn)	/	/	/	/	0%
CCOC(=O)C(NC(=O)[C@@H](NC(=O)c1ccc(Cl)cc1Cl)C(C)C)C(=O)OCC	/	/	/	/	-20%
CCOC(=O)C(CC)Sc1nnc(CSc2ncccn2)n1-c1ccccc1 (stereo not drawn)	/	/	/	/	-31%
Cc1nc2nc(SCC(=O)c3ccc(Cl)cc3)[nH]c2cc1Br	/	/	/	/	-3%
